Measurements published in PubChem BioAssay.
Where “and” joins values, the source holds several entries; their conditions need not be identical. Equal values may be shown once. Calls of active or inactive are those of the source.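 The calls were made as follows, unless noted: active = compound raises insulin release from rat beta cells at 5 mM glucose, no numeric limit stated; inactive = the rest.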

Experiments:
[1] = stimulators of nuclear beta-catenin in C2C12, primary screen, imaging, WNT3A-conditioned medium, mouse C2C12, NPC library (AID 1117326; in the data active = nuclear beta-catenin stimulation mostly above about 4.2%, no sharp cut-off; inactive = mostly below about 10%); conditions: stronger effect = higher value
[2] = stimulators of insulin release from INS-1E, primary screen, cell-based, 5 mM glucose, NPC library (AID 1117329); conditions: rat INS-1E insulin secretion, at 10 µM, stronger effect = higher value
[3] = growth inhibition of GSK3B-pretreated HCT116 cells – cell-based, CellTiter-Glo, 0.2 to 20 µM (AID 1117336;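 active = compounds lowering colon cancer cell viability after pretreatment blocking the GSK3B kinase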); conditions: HCT116 viability after GSK3B inhibitor, at 20 µM, stronger effect = higher value
[4] = inhibition of endothelial tube formation, primary screen, imaging, VEGF stimulated, CD31 staining, tube area, NPC library (AID 1117340;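 active = compound that reduces growth-factor-driven endothelial tube area in a mixed cell culture, no cutoff stated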); conditions: VEGF-stimulated ADSC/ECFC co-culture, at 10 µM, stronger effect = higher value
[5] = glucagon-like peptide 1 release enhancers, primary assay, NCI-H716 cell line, NPC library (AID 1117341;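 active = compound raises GLP1 secretion from the human gut endocrine cells, with no numeric limit stated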); conditions: NCI-H716 cells, at 10 µM, stronger effect = higher value
[6] = HCT116 colon cancer cell growth inhibition, primary screen, CellTiter-Glo luminescence, NPC library (AID 1117342;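 active = compounds that lower survival of HCT116 colon cancer cells in the luminescence readout, no numeric limit stated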); conditions: at 20 µM (top of the series)
[7] = CellTiter-Glo luminescent readout of SW480 viability loss, NPC library primary (AID 1117343;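 active = compounds that lower viability of the colon cancer cells in the luminescence readout, with no numeric limit stated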); conditions: CellTiter-Glo luminescence; at 20 µM (top of the series)
[8] = decreased DLD-1 cellular survival, CellTiter-Glo luminescent readout, NPC compound collection, primary HTS (AID 1117346;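 active = compounds that lower survival of DLD-1 colon cancer cells in the luminescence readout, no cutoff given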); conditions: DLD-1 viability, CellTiter-Glo luminescence; at 20 µM (top of the series)
[9] = biological target: 6-phosphogluconate dehydrogenase, decarboxylating (Homo sapiens) (UniProt P52209); experiment: 6PGD enzyme inhibitors, primary screen, biochemical, human, recombinant enzyme, NADPH absorbance (AID 1159550;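 active = at least 20% inhibition of 6-phosphogluconate dehydrogenase activity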); conditions: recombinant 6PGD, NADPH absorbance 341 nm; at 10 µM; stronger effect = higher value
[10] = differential killing of epithelial or mesenchymal cells, primary screen, imaging, PC-3E GFP, TEM4-18 mCherry, co-culture (AID 1345086;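 active = compounds killing one labelled cell type while sparing the other, by normalised counts and ratio limits, not self-fluorescent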;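 as to all read-outs here: cells exposed to compound for 72 h before imaging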;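 as to red/green cell ratio (normalised): normalised mesenchymal count divided by normalised epithelial count so high means epithelial killing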); conditions: imaging cell counts, at 1 µM; for red/green cell ratio (normalised): actives lie on both sides, counts scaled to control wells, 1 = unselective
[11] = sensitizers of A549 cells to miR-34 induction, primary screen, imaging, A549 dox-inducible miR-34, nuclei and caspase counts (AID 1347080;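 active = compounds whose cell count with miR-34 switched on is under 0.7 times the count with it off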); conditions: A549 miR-34 inducible, Hoechst nuclei count, 48 h
[12] = survival rescue of mitochondrial mutant cells in low glucose, primary screen, MELAS cybrids, Rieske KO mouse fibroblasts, CellTiter-Glo (AID 1508586;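 active = mean z-score across replicates of 1.96 or higher in either the MELAS or the Rieske mutant cell line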;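 also: z relative to plate mean and SD of compound and empty wells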)
[13] = biological target: NAD(+) hydrolase SARM1 (Homo sapiens) (UniProt Q6SZW1); experiment: SARM1 TIR NADase inhibitors, cell lysate, NAD-Glo luminescence (AID 1508614;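 active = compound whose remaining NAD level is above about 45 nM, limit read from the data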;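 also: higher remaining NAD means stronger inhibition of SARM1 NADase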); conditions: SAM-TIR HEK293T lysate NADase, at 1 µM, stronger effect = higher value
[14] = biological target: Mitogen-activated protein kinase 7 (Homo sapiens) (UniProt Q13164); experiment: ERK5 transactivation activators in reporter cells, primary screen, cell-based, HTS (AID 1508626;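 active = luciferase signal above three times the same-plate solvent-only control wells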;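 also: luciferase driven by Gal4-ERK5 fusion binding five Gal4 sites before minimal TATA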); conditions: HeLa Gal4-ERK5 transactivation, 18 h, at 5 µM, stronger effect = higher value
[15] = modulation of C. elegans fzo-1 (AID 1259413; call rule not given here;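 also: fzo-1 mutant C. elegans worms in liquid wells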); conditions: C. elegans fzo-1 modulator screen, mean read-out; stronger effect = higher value
F380Y = experiment: modulators of BK channel variants, profiling panel, selectivity assay, cell-based, U2OS BacMam, thallium flux, beta subunits (AID 1259406;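 active = thallium flux through the channel raised or lowered by more than 3 SD from vehicle-only wells, actives on both sides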;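 also: initial slope of Thallos dye fluorescence rise after thallium is added; log ratio against the mean of 0.3% DMSO vehicle wells on the same plate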); conditions: at 30 µM
F380Y/beta1 = experiment: as above; conditions: at 30 µM
F380Y/beta2Delta = experiment: as above; conditions: at 30 µM
[16] = measured here: epithelial PC-3E GFP cell survival
[17] = measured here: mesenchymal TEM4-18 mCherry cell survival
[18] = stronger effect = lower value, cell number ratio, induced over uninduced
[19] = measured here: relative caspase fold change +Dox/-Dox
[20] = measured here: total cells with miR-34 induction, stronger effect = lower value
[21] = measured here: total cells without miR-34 induction
[22] = MELAS cybrid survival, CellTiter-Glo 48 h, stronger effect = higher value
[23] = Rieske KO mouse fibroblast survival, CellTiter-Glo 72 h

NAD(+) hydrolase SARM1 (Homo sapiens), sequence (Q6SZW1 whole entry, looked up, the tested form may be a part): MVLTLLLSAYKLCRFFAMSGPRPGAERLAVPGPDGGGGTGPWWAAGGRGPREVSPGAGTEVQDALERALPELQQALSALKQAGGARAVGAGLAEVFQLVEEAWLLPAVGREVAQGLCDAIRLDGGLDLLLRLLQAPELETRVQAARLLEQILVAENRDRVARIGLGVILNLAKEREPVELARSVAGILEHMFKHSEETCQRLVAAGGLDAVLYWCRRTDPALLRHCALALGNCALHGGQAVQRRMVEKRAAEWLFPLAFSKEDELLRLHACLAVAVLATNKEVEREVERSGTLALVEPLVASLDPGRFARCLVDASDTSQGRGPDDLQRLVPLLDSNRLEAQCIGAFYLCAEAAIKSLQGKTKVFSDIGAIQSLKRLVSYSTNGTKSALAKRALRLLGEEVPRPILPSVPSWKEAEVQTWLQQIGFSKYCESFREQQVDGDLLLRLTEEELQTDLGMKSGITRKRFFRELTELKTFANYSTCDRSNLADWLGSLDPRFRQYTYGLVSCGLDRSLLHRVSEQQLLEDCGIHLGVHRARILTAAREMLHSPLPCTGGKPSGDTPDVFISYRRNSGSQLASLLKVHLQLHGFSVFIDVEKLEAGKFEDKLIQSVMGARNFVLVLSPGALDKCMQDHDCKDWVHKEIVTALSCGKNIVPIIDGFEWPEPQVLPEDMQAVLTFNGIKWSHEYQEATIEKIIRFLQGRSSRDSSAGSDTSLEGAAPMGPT
6-phosphogluconate dehydrogenase, decarboxylating (Homo sapiens), sequence (P52209 whole entry, looked up): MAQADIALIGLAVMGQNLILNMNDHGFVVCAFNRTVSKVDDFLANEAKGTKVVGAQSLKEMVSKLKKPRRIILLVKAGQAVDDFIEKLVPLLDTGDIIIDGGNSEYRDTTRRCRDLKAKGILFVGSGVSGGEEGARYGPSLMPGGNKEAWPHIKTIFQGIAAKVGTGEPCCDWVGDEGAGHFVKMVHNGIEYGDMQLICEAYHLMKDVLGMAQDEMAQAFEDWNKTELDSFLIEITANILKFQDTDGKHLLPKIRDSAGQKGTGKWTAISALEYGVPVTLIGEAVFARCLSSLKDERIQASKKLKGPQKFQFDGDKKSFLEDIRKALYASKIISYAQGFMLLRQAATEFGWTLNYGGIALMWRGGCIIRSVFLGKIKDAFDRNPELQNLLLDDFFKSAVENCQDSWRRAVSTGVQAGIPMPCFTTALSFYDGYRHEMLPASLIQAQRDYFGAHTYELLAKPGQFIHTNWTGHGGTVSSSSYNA
Mitogen-activated protein kinase 7 (Homo sapiens), sequence (Q13164 whole entry, looked up, the tested form may be a part): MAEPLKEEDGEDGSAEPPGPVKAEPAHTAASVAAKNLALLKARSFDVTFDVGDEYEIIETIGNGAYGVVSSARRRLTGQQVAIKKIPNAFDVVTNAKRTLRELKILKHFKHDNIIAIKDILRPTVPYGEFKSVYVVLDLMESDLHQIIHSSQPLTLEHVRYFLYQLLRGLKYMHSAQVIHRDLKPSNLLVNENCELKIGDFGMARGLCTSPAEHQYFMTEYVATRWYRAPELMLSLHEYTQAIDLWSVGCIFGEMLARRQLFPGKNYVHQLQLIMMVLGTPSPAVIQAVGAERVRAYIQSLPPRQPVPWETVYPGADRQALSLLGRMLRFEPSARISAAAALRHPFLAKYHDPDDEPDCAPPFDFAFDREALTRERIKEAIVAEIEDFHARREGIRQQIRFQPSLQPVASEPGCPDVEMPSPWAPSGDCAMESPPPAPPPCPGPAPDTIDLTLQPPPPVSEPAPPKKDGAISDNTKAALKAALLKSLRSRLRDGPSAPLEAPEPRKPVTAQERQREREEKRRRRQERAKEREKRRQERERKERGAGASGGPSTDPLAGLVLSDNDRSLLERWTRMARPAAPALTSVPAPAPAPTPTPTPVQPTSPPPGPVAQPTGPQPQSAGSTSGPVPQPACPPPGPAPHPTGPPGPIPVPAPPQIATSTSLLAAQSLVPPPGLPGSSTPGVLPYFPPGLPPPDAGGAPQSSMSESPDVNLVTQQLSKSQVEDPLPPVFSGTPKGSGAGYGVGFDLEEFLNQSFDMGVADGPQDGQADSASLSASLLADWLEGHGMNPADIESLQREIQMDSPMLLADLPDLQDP

CCCCCCCC(=O)OCC(O)CO (stereo unspecified)
-1.7%: nuclear beta-catenin stimulation ([1]; stimulation, at 2 µM)
inactive: nuclear beta-catenin stimulation ([1]; at 10 µM) -2% | insulin secretion stimulation [2] 2.1% | viability decrease [3] -10.8% | tube area decrease [4] -3.1% | GLP1 secretion stimulation [5] -3.4% | inhibition of viability [6] -7.47% | viability decrease (inhibition) [7] 16.9% | viability decrease (inhibition) [8] -20.5%

CCOc1ccccc1O[C@H](c1ccccc1)[C@H]1CNCCO1
inactive: nuclear beta-catenin stimulation ([1]; at 10 µM) -0.4% | insulin secretion stimulation [2] 5.4% | viability decrease [3] -2.9% | tube area decrease [4] -5.2% | GLP1 secretion stimulation [5] 0.6% | inhibition of viability [6] 22.7% | viability decrease (inhibition) [7] 6.2% | viability decrease (inhibition) [8] 18.8%
-2.9%: nuclear beta-catenin stimulation ([1]; stimulation, at 2 µM)

CC(C)OP(=O)(CP(=O)(OC(C)C)OC(C)C)OC(C)C
inactive: nuclear beta-catenin stimulation ([1]; at 10 µM) -0.3% | insulin secretion stimulation [2] 0.8% | viability decrease [3] -8.5% | tube area decrease [4] 11.4% | GLP1 secretion stimulation [5] -0.8% | inhibition of viability [6] 1.5% | viability decrease (inhibition) [7] -11.1% | viability decrease (inhibition) [8] 10.4%
1.5%: nuclear beta-catenin stimulation ([1]; stimulation, at 2 µM)

CCN(CCO)CCCC(C)Nc1ccnc2cc(Cl)ccc12 (stereo unspecified)
5.27: fold change [11, 19]
11300: cell count [11, 20]
1.1: normalised cell number [10, 17]
0.0866: z-score [12, 23]
inactive: nuclear beta-catenin stimulation ([1]; at 10 µM) 3.8% | insulin secretion stimulation [2] 1.6% | viability decrease [3] 18.3% | tube area decrease [4] 22.5% | GLP1 secretion stimulation [5] 4.3% | inhibition of viability [6] 8.93% | viability decrease (inhibition) [7] -0.9% | viability decrease (inhibition) [8] -7.1% | inhibition [9] 13.2% | red/green cell ratio (normalised) [10] 0.76 | fold change [11, 18] 0.835 | z-score [12, 22] -0.0994 | remaining NAD [13] 10 nM | luciferase signal [14] 96 AU
13500: cell count [11, 21]
1.45: normalised cell number [10, 16]
4.2%: nuclear beta-catenin stimulation ([1]; stimulation, at 2 µM)

C[C@@H](CN(C)C)CN1c2ccccc2Sc2ccccc21
active: insulin secretion stimulation [2] 15.1% | viability decrease (inhibition) [7] 103%
inactive: nuclear beta-catenin stimulation ([1]; at 10 µM) 3% | viability decrease [3] -61.3% | tube area decrease [4] 0.6% | GLP1 secretion stimulation [5] 10.3% | inhibition of viability [6] 45.3% | viability decrease (inhibition) [8] 48.3%
-0.4%: nuclear beta-catenin stimulation ([1]; stimulation, at 2 µM)

CCOC(=O)C(=O)CCCCCCl
inactive: nuclear beta-catenin stimulation ([1]; at 10 µM) 0.6% | insulin secretion stimulation [2] 1.45% | viability decrease [3] 12.3% | tube area decrease [4] -8.5% | GLP1 secretion stimulation [5] -1% | inhibition of viability [6] 12.6% | viability decrease (inhibition) [7] 11.4% | viability decrease (inhibition) [8] 0.1%
-1.9%: nuclear beta-catenin stimulation ([1]; stimulation, at 2 µM)

CCCCCCCCCCC(CO)CCCCCCCC (stereo unspecified)
inactive: nuclear beta-catenin stimulation ([1]; at 10 µM) -0.6% | insulin secretion stimulation [2] -0.5% | viability decrease [3] 11.5% | tube area decrease [4] -3.9% | GLP1 secretion stimulation [5] -4% | inhibition of viability [6] 5.07% | viability decrease (inhibition) [7] 14.5% | viability decrease (inhibition) [8] -17.6%
-0.4%: nuclear beta-catenin stimulation ([1]; stimulation, at 2 µM)

CCCCS(=O)(=O)N[C@@H](Cc1ccc(OCCCCC2CCNCC2)cc1)C(=O)O
-1.6%: nuclear beta-catenin stimulation ([1]; stimulation, at 2 µM)
inactive: nuclear beta-catenin stimulation ([1]; at 10 µM) 1.1% | insulin secretion stimulation [2] 0.7% | tube area decrease [4] -5.9% | GLP1 secretion stimulation [5] 5.3%
active: viability decrease [3] 96.5% | inhibition of viability [6] 72.5% | viability decrease (inhibition) [7] 64.5% | viability decrease (inhibition) [8] 50.1%

CC1Cc2ccccc2N1NC(=O)c1ccc(Cl)c(S(N)(=O)=O)c1 (stereo unspecified)
0.75 and 0.194 and 0.772: z-score [12, 23]
6%: nuclear beta-catenin stimulation ([1]; stimulation, at 2 µM)
inactive: nuclear beta-catenin stimulation ([1]; at 10 µM) 1% | insulin secretion stimulation [2] -0.1% | viability decrease [3] -7.2% | tube area decrease [4] 2.8% | GLP1 secretion stimulation [5] 4.6% | inhibition of viability [6] -2.13% | viability decrease (inhibition) [7] -2.3% | viability decrease (inhibition) [8] 3.8% | inhibition [9] 0.53% | mean signal [15] 231 | red/green cell ratio (normalised) [10] 1.37 | z-score [12, 22] -0.244 and 0.521 and 0.421 | remaining NAD [13] 10 nM | luciferase signal [14] 56 AU | log fold change Tl+ flux (F380Y) 0.00177 | log fold change Tl+ flux (F380Y/beta1) 0.039 | log fold change Tl+ flux (F380Y/beta2Delta) 0.049
1.01: normalised cell number [10, 16]
1.38: normalised cell number [10, 17]

Oc1c(Cl)cc(Cl)c2cccnc12
10.8%: nuclear beta-catenin stimulation ([1]; stimulation, at 2 µM)
inactive: nuclear beta-catenin stimulation ([1]; at 10 µM) 25.3% | insulin secretion stimulation [2] -1.7% | GLP1 secretion stimulation [5] 5.7% | inhibition [9] 13% | mean signal [15] 244 | red/green cell ratio (normalised) [10] 0.97 | fold change [11, 18] 1.3 and 0.99 and 0.933 | z-score [12, 22] -0.426 and -0.351 | remaining NAD [13] 10 nM | luciferase signal [14] 48 AU
1.04: normalised cell number [10, 16]
active: viability decrease [3] 90.7% | tube area decrease [4] 102% | inhibition of viability [6] 91.3% | viability decrease (inhibition) [7] 111% | viability decrease (inhibition) [8] 90% | log fold change Tl+ flux (F380Y) 0.177 | log fold change Tl+ flux (F380Y/beta1) 0.135 | log fold change Tl+ flux (F380Y/beta2Delta) 0.437
1.01: normalised cell number [10, 17]
0.846 and 0.186: z-score [12, 23]
3500 and 5780 and 5770: cell count [11, 21]
4540 and 5720 and 5380: cell count [11, 20]
0.88 and 1.1 and 1.4: fold change [11, 19]

N[C@@H]1CONC1=O
1.71: normalised cell number [10, 17]
1.27: normalised cell number [10, 16]
inactive: nuclear beta-catenin stimulation ([1]; at 10 µM) 0.4% | insulin secretion stimulation [2] 1.4% | viability decrease [3] -9.9% | tube area decrease [4] 3.2% | GLP1 secretion stimulation [5] -0.7% | inhibition of viability [6] 8.67% | viability decrease (inhibition) [7] -6.2% | viability decrease (inhibition) [8] -14.1% | inhibition [9] 6.28% | mean signal [15] 211 | red/green cell ratio (normalised) [10] 1.34 | z-score [12, 22] 0.819 | remaining NAD [13] 10 nM | luciferase signal [14] 64 AU | log fold change Tl+ flux (F380Y) 0.0411 and -0.0245 | log fold change Tl+ flux (F380Y/beta1) 0.0612 | log fold change Tl+ flux (F380Y/beta2Delta) -0.00859 and -0.0479
3.4%: nuclear beta-catenin stimulation ([1]; stimulation, at 2 µM)
0.724: z-score [12, 23]
